Measurements reported in PubChem BioAssay (NCI).
This is part of a sample that, as a whole, favours compounds with a hit. Of some 83,000 tested, about 20% had one in any assay.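 Testing used 96-well plates and a 48-hour single-concentration exposure. Example: -40 means 40% of the starting cells died.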 Values without a mark were called inactive. Activity calls are given as the source filed them.

What follows are molecules tested on RPMI-8226 leukemia (assay: NCI-60 one-dose screen, 48 h (100 = growth as untreated, 0 = no growth, -100 = all killed)). Details: 10 µM unless noted.
Protocol: Growth inhibition of the RPMI-8226 human tumor cell line is measured as a screen for anti-cancer activity. Cells are grown in 96 well plates and exposed to the test compound for 48 hours. Compounds are tested at a single concentration, which is 10^-5 M for most compounds. The reported endpoint is percent growth (GI% or GIPRCNT), where numbers from 0 - 100% represent growth inhibition, and numbers from -100% - 0 represent cell death. For example, a value of 40 represents 60% growth inhibition. A value of 0 means no net growth occurred over the course of the experiment. A value of -40 indicates 40% of cells at the beginning of the experiment died by the end of the experiment. A value of -100 means all cells are dead at the end of the experiment.
NCI-60 Human Tumor Cell Lines Screen was performed using the standard one-dose NCI protocol, which is described in more detail at https://dtp.cancer.gov/discovery_development/nci-60/default.htm.
Compounds with GIPRCNT values below 10 were considered active. Activity score was based on GIPRCNT using the following formula: […]
Score is 0 for GIPRCNT values of 100 or above, 50 for GIPRCNT values of 0, and 100 for GIPRCNT values of -100.
Molecule `CC(=O)n1cc(-c2c[nH]c3ccccc23)c(-c2ccc(Cl)cc2)n1` has a growth of 86.5%.
For `O=C(Nc1ccc(Cl)cc1F)c1cc(F)ccc1O`, the growth was -23% (active).
With `O=C(O)CCCN1C(=O)C2C3CCC(C3)C2C1=O` (stereo not given) the growth was 108%.
With `COc1cc(C2C3=C(COC3=O)N(CCO)c3cc4c(cc32)OCCO4)cc(OC)c1O` (stereo not given) the growth was 32.4%.
Work on `Clc1ccc(COc2ccc(Nc3ncnc4onc(-c5ccccc5)c34)cc2)cc1` yielded a growth of 74.8%.
`COc1nc2c(c(=O)n1C)N=C1c3ccccc3C(=O)C1C(c1ccccc1)N2` (stereo not given) was tested, and the growth was 92%.
Work on `OC(c1ccccc1)c1nnc(SCc2ccccc2)n1Cc1ccccc1` (stereo not given) yielded a growth of 72.5%.
With `CN(C)/C=C1\SC(=Nc2ccc(Cl)cc2)NC1=O` the growth was 108%.
With `Cc1cc(OC(=O)c2ccc([N+](=O)[O-])cc2)nc2[nH]c(=O)sc12` the growth was 99.8%.
`O=C1c2ccc3c4c(ccc(c24)C(=O)N1CCCCO)C(=O)N(CCCCO)C3=O` showed a growth of 16.8%.
Molecule `O=c1c(-c2nc3ccccc3[nH]2)cc2ccccc2n1Cc1cn(Cc2ccc(N3CCOCC3)cc2)nn1` has a growth of 80.4%.
With `CCOc1cccc(/C=N/NC(=O)C(=O)Nc2cccc(C(F)(F)F)c2)c1O` the growth was 29%.
With `COc1cc(NC(=O)CCSc2nc3ccccc3c(=O)n2Cc2ccccc2)cc(OC)c1OC` the growth was 56.9%.
Molecule `COc1cccc(C(=O)NC(c2ccc(C)cc2)c2cc(Cl)c3cccnc3c2O)c1` (stereo not given) has a growth of 15.5%.
For `O=C(/C=C/c1ccccc1)c1ccc(Nc2nc(NCCO)nc(Nc3ccc(Cl)cc3)n2)cc1`, the growth was 9.69% (active).
In the case of `COc1ccccc1CNC(=O)C1c2ccccc2C(=O)N(CC(C)C)C1c1cccs1` (stereo not given), the growth is reported as 2.15% (active).
`Cn1cc(-c2ccc3ncc(-c4ccc(CC(=O)Nc5cc(C(C)(C)C)no5)cc4)nc3c2)cn1` was tested, and the growth was 32.3%.
With `CC(=Nc1ccccc1)C1=C(O)C(Cc2ccc(F)cc2)NC1=O` (stereo not given) the growth was 5.55% (active).
`O=S(=O)(Nc1ncccn1)c1ccc(NC2Nc3nc4ccccc4nc3S2)cc1` (stereo not given) showed a growth of 99%.
`Cc1ccc2[nH]c(=O)cc(-n3nncc3Cn3c4ccccc4c4ccccc43)c2c1` showed a growth of 109%.
With `CCOC(=O)c1cc2c(n1Cc1cc(OC)c(OC)c(OC)c1)-c1oncc1CCC2` the growth was 16.8%.
Molecule `COc1ccc(-c2c(-c3ccc(OC)c(O)c3)cnc3ncnn23)cc1` has a growth of 108%.
In the case of `CCOc1ccc(-c2nonc2NC(=O)c2cccc(C)c2)cc1OCC`, the growth is reported as 9.09% (active).
`O=C(NN1C(=O)CSC1c1ccc(Cl)cc1)c1[nH]c2ccc(F)cc2c1-c1ccccc1` (stereo not given) gave a growth of 25%.
For `O=C(CSc1ccc2nnc(-c3cccc(F)c3)n2n1)Nc1ccc2c(c1)OCO2`, the growth was 52.3%.
`C=C1C(=O)O[C@H]2[C@H]1CC/C(COC(=O)/C=C\C(=O)O)=C\CC[C@@]1(C)O[C@@H]21` gave a growth of 114%.
With `Nc1ncnc(N)c1NC(=O)c1ccc(OCc2ccccc2)cc1` the growth was 105%.
With `COc1ccc(C)c2sc(N(Cc3cccnc3)C(=O)c3ccc(C#N)cc3)nc12` the growth was 8.4% (active).
With `COc1ccc(CCN2C(=O)CCSC2=S)cc1` the growth was 8.09% (active).
Molecule `Cn1nc(C(C)(C)C)cc1NC(=O)Cc1ccc(/C=C2\C(=O)Nc3ccccc32)cc1` has a growth of 28.7%.
`CCCCN1CCN(c2ccc3nc(-c4ccc5nc(-c6ccc(C(F)(F)F)cc6)[nH]c5c4)[nH]c3c2)CC1` was tested, and the growth was -35.3% (active).
With `O=c1oc2ccc(Br)cc2c(=O)n1-c1ccc(I)cc1F` the growth was -28.3% (active).
For `COc1ccc(/C=C2\SC(=Nc3ccccc3)NC2=O)cc1`, the growth was -50.9% (active).
For `C=C[C@@H]1CCC/C=C/[C@@H]2C[C@H](O)C[C@H]2[C@H](O)/C=C/C(=O)O1`, the growth was 23.6%.
With `COC(=O)C1=C(C)NC(C)=C(C(=O)OC)C(N2C(=O)CCC2=O)C1` (stereo not given) the growth was 66.8%.
In the case of `COc1ccc(C(=O)C2CC2c2ccc(Cl)cc2)cc1` (stereo not given), the growth is reported as 38.4%.
`Fc1cccc(COc2ccc(Nc3ncnc4onc(-c5ccccc5)c34)cc2)c1` was tested, and the growth was 12.5%.
`CC1=C(C(=O)OCC2CCN(C(=O)OC(C)(C)C)CC2)[C@H](c2cccc(Br)c2)C2=C(CC(C)(C)CC2=O)N1` gave a growth of 18.6%.
In the case of `O=c1oc2ccc(F)cc2c(=O)n1-c1ccc(F)cc1F`, the growth is reported as 5.47% (active).
For `CCC1=C[C@@H]2CN(C1)Cc1c([nH]c3ccccc13)[C@@](C(=O)OC)(c1cc3c(cc1OC)N(C)[C@H]1[C@@](O)(C(=O)OC)[C@H](OC(C)=O)[C@]4(CC)[C@@H]5C[C@@H]5CN5CC[C@]31[C@@H]54)C2`, the growth was -20.3% (active).
